Reference: ChEMBL document CHEMBL1157539, “Thousands of chemical starting points for antimalarial lead identification” (Nature, 2010)

The compounds below were run on Plasmodium falciparum (assay: GSK_TCMDC: Inhibition of Plasmodium falciparum 3D7 in whole red blood cells, using parasite LDH activity as an index of growth. Test compounds present at 2uM).
Assay type: functional

Structure (SMILES) | Inhibition [%]
O=C(/C=C/c1ccc2ccccc2c1)NCCCCCN1CCC(c2c[nH]c3ccccc23)CC1 | 90
Fc1ccc(Nc2ccnc3cc(-c4ccc(CN5CCOCC5)o4)ccc23)c(Cl)c1 | 100
CC(C)CCN(Cc1cncn1Cc1cccc(C(F)(F)F)c1)C(=O)c1cncc(-c2ccccc2)c1 | 100
COc1cc2c(cc1OCCN1CCC(N3CCCC3)CC1)N(C(=O)/C=C/c1ccccc1Cl)CC2.Cl | 100
COCCCNc1sc(S(=O)(=O)c2ccccc2)nc1S(=O)(=O)c1ccc(Cl)cc1 | 95
Cc1[nH]c(C)c(-c2ccc(CCc3ccc(F)cc3F)cc2)c(=O)c1Cl | 98
O=C(Nc1ccc(N2CCCN(Cc3cccc(F)c3)CC2)cc1)c1ccccc1.O=C(O)C(F)(F)F | 95
CC1CC(NCCCNc2cc(=O)c3ccccc3[nH]2)c2cc(Cl)c(Cl)c(Cl)c21 (stereo not given) | 100
N#Cc1nc2ccc(OCCN(Cc3ccccc3C(F)(F)F)c3ccc(C#N)c(C(F)(F)F)c3)cc2s1 | 93
C(=N\Nc1nccc2sc(-c3cccnc3)cc12)/c1ccncc1 | 100
FC(F)(F)c1cccc(CNCC2CCN(Cc3ccc4c(c3)OCO4)CC2)c1.O=C(O)C(F)(F)F | 100
CS(=O)(=O)N(c1ccccc1)c1cc(C(=O)N[C@@H](Cc2ccccc2)[C@H](O)CNC2CC2)cc(N2CCCC2=O)c1 | 100
CC1CN(c2nc(NCCc3ccc(O)cc3)nc(NCc3ccccc3-c3ccc(C(F)(F)F)cc3)n2)CC(C)N1 (stereo not given) | 100
O=C(/C=C/c1ccc(Cl)c(Cl)c1)NCCCCCN1CCC(NC(=O)Nc2ccc(F)c(Cl)c2)CC1 | 100
Nc1cc(-c2ccc3c(N)nccc3c2)ccc1Cl | 91
COc1ccc(-c2cc(NCc3ccc(-n4ccnc4)cc3)nc(Nc3ccccc3)n2)cc1 | 100
Cc1cc(C)c(C)c(S(=O)(=O)N2CCCCC(c3ccc(F)c(F)c3)=N2)c1C | 86
N=C(N)c1ccc(NCc2cccc(C(=O)O)c2)cc1.O=C(O)C(F)(F)F | 84
Cc1ccc(C(C(=O)Nc2ccc(N3CCNCC3)c(Cl)c2)c2ccccc2)cc1 (stereo not given) | 97
Cc1cccc2nc(-c3ccc(-c4cccc(NC(=O)Nc5ccccc5)c4)cc3)[nH]c12 | 100

Structure (SMILES) | Inhibition [%]
Cc1cc(-c2cc(-c3ccc(OCCN(C)C)cc3)[nH]c2-c2ccc3c(c2)CCC3=NO)ccn1 | 100
COc1ccc(Cl)cc1NC(=O)C(C)Nc1ccc(-c2ccccc2)cc1 (stereo not given) | 91
CCOC(=O)C(C(=O)OCC)c1nc(C)ns1 | 99
O=C(O)C(F)(F)F.c1ccc2c(c1)CN(Cc1ccsc1)CC1(CCN(Cc3c[nH]c4cnccc34)CC1)O2 | 87
Cc1cc(N/N=C/c2cccc([N+](=O)[O-])c2)c2ccccc2n1 | 100
CN(Cc1ccccc1)C(=O)CCNS(=O)(=O)c1cc(Br)cnc1N | 91
O=C(O)C(F)(F)F.O=S(=O)(NC1CCN(c2ccnc3cc(Cl)ccc23)C1)c1cccc(F)c1 (stereo not given) | 98
CC(C)(C)c1ccc(CN2CCC(NC(=O)c3ccc(-c4ccccc4Cl)s3)CC2)cc1.O=C(O)C(F)(F)F | 84
Cl.N#Cc1ccc2c(c1)CCN(CCC1CCC(NC(=O)/C=C/c3ccc(F)c4ccccc34)CC1)CC2 (stereo not given) | 95
O=C(O)C(F)(F)F.O=S(=O)(NC1CCN(c2ccnc3ccccc23)C1)c1ccc(OC(F)(F)F)cc1 (stereo not given) | 88
COc1ccc2nccc([C@@H](O)CN3CCC(NCc4ccc5c(n4)NCCC5)CC3)c2c1 | 100
COc1cc(NC(=O)NC(CCN2CCC3(CCc4ccccc43)CC2)c2ccc(Cl)c(Cl)c2)cc(OC)c1OC (stereo not given) | 90
COc1ccc(CN2CCCC(N3CC4(OC3=O)c3ccccc3-c3ccccc34)C2)c(O)c1 (stereo not given) | 92
Fc1cc(Cl)ccc1Nc1ccnc2cc(-c3scnc3CNCCN3CCOCC3)ccc12 | 99
COc1ccc2c(c1)S(=O)(=O)N=C(N1CCCC1c1ccc(Cl)c(Cl)c1)N2C.O=C(O)C(F)(F)F (stereo not given) | 89
CS(=O)(=O)c1ccc(-c2nc(NCC3CCCCC3)cc(C(F)(F)F)n2)cc1 | 83
O=C(Nc1ccc(-c2ccc(-c3nc4ccccc4[nH]3)s2)cc1)c1ccncc1 | 94
COc1ccc2[nH]ccc(=NN=Cc3ccccc3Cl)c2c1 | 100
COc1ccc2ncc(F)c(CCN3C4CCC3CC(NCc3cc5c(cn3)OCS5)C4)c2n1.Cl (stereo not given) | 95
CC(CN(C)C)C(=O)Nc1ccc(-c2ccc(-c3nc4cc(F)ccc4[nH]3)cc2)cc1 (stereo not given) | 100

What follows are compounds tested on Plasmodium falciparum (assay: GSK_TCMDC: Inhibition of Plasmodium falciparum Dd2 in whole red blood cells, using parasite LDH activity as an index of growth. Test compounds present at 2uM).
Assay type: functional

Structure (SMILES) | Inhibition [%]
O=C(/C=C/c1ccc2ccccc2c1)NCCCCCN1CCC(c2c[nH]c3ccccc23)CC1 | 4
Fc1ccc(Nc2ccnc3cc(-c4ccc(CN5CCOCC5)o4)ccc23)c(Cl)c1 | 100
CC(C)CCN(Cc1cncn1Cc1cccc(C(F)(F)F)c1)C(=O)c1cncc(-c2ccccc2)c1 | 4
COc1cc2c(cc1OCCN1CCC(N3CCCC3)CC1)N(C(=O)/C=C/c1ccccc1Cl)CC2.Cl | 68
COCCCNc1sc(S(=O)(=O)c2ccccc2)nc1S(=O)(=O)c1ccc(Cl)cc1 | 87
Cc1[nH]c(C)c(-c2ccc(CCc3ccc(F)cc3F)cc2)c(=O)c1Cl | 97
O=C(Nc1ccc(N2CCCN(Cc3cccc(F)c3)CC2)cc1)c1ccccc1.O=C(O)C(F)(F)F | 95
CC1CC(NCCCNc2cc(=O)c3ccccc3[nH]2)c2cc(Cl)c(Cl)c(Cl)c21 (stereo not given) | 69
N#Cc1nc2ccc(OCCN(Cc3ccccc3C(F)(F)F)c3ccc(C#N)c(C(F)(F)F)c3)cc2s1 | 47
C(=N\Nc1nccc2sc(-c3cccnc3)cc12)/c1ccncc1 | 94
FC(F)(F)c1cccc(CNCC2CCN(Cc3ccc4c(c3)OCO4)CC2)c1.O=C(O)C(F)(F)F | 19
CS(=O)(=O)N(c1ccccc1)c1cc(C(=O)N[C@@H](Cc2ccccc2)[C@H](O)CNC2CC2)cc(N2CCCC2=O)c1 | 98
CC1CN(c2nc(NCCc3ccc(O)cc3)nc(NCc3ccccc3-c3ccc(C(F)(F)F)cc3)n2)CC(C)N1 (stereo not given) | 68
O=C(/C=C/c1ccc(Cl)c(Cl)c1)NCCCCCN1CCC(NC(=O)Nc2ccc(F)c(Cl)c2)CC1 | 11
Nc1cc(-c2ccc3c(N)nccc3c2)ccc1Cl | 4
COc1ccc(-c2cc(NCc3ccc(-n4ccnc4)cc3)nc(Nc3ccccc3)n2)cc1 | 79
Cc1cc(C)c(C)c(S(=O)(=O)N2CCCCC(c3ccc(F)c(F)c3)=N2)c1C | 60
N=C(N)c1ccc(NCc2cccc(C(=O)O)c2)cc1.O=C(O)C(F)(F)F | 79
Cc1ccc(C(C(=O)Nc2ccc(N3CCNCC3)c(Cl)c2)c2ccccc2)cc1 (stereo not given) | 93
Cc1cccc2nc(-c3ccc(-c4cccc(NC(=O)Nc5ccccc5)c4)cc3)[nH]c12 | 14

Structure (SMILES) | Inhibition [%]
Cc1cc(-c2cc(-c3ccc(OCCN(C)C)cc3)[nH]c2-c2ccc3c(c2)CCC3=NO)ccn1 | 92
COc1ccc(Cl)cc1NC(=O)C(C)Nc1ccc(-c2ccccc2)cc1 (stereo not given) | 89
CCOC(=O)C(C(=O)OCC)c1nc(C)ns1 | 0
O=C(O)C(F)(F)F.c1ccc2c(c1)CN(Cc1ccsc1)CC1(CCN(Cc3c[nH]c4cnccc34)CC1)O2 | 75
Cc1cc(N/N=C/c2cccc([N+](=O)[O-])c2)c2ccccc2n1 | 98
CN(Cc1ccccc1)C(=O)CCNS(=O)(=O)c1cc(Br)cnc1N | 61
O=C(O)C(F)(F)F.O=S(=O)(NC1CCN(c2ccnc3cc(Cl)ccc23)C1)c1cccc(F)c1 (stereo not given) | 88
CC(C)(C)c1ccc(CN2CCC(NC(=O)c3ccc(-c4ccccc4Cl)s3)CC2)cc1.O=C(O)C(F)(F)F | 29
Cl.N#Cc1ccc2c(c1)CCN(CCC1CCC(NC(=O)/C=C/c3ccc(F)c4ccccc34)CC1)CC2 (stereo not given) | 19
O=C(O)C(F)(F)F.O=S(=O)(NC1CCN(c2ccnc3ccccc23)C1)c1ccc(OC(F)(F)F)cc1 (stereo not given) | 0
COc1ccc2nccc([C@@H](O)CN3CCC(NCc4ccc5c(n4)NCCC5)CC3)c2c1 | 39
COc1cc(NC(=O)NC(CCN2CCC3(CCc4ccccc43)CC2)c2ccc(Cl)c(Cl)c2)cc(OC)c1OC (stereo not given) | 66
COc1ccc(CN2CCCC(N3CC4(OC3=O)c3ccccc3-c3ccccc34)C2)c(O)c1 (stereo not given) | 34
Fc1cc(Cl)ccc1Nc1ccnc2cc(-c3scnc3CNCCN3CCOCC3)ccc12 | 84
COc1ccc2c(c1)S(=O)(=O)N=C(N1CCCC1c1ccc(Cl)c(Cl)c1)N2C.O=C(O)C(F)(F)F (stereo not given) | 19
CS(=O)(=O)c1ccc(-c2nc(NCC3CCCCC3)cc(C(F)(F)F)n2)cc1 | 76
O=C(Nc1ccc(-c2ccc(-c3nc4ccccc4[nH]3)s2)cc1)c1ccncc1 | 95
COc1ccc2[nH]ccc(=NN=Cc3ccccc3Cl)c2c1 | 99
COc1ccc2ncc(F)c(CCN3C4CCC3CC(NCc3cc5c(cn3)OCS5)C4)c2n1.Cl (stereo not given) | 48
CC(CN(C)C)C(=O)Nc1ccc(-c2ccc(-c3nc4cc(F)ccc4[nH]3)cc2)cc1 (stereo not given) | 95
